# PubChem BioAssay AID1159580 (chemical genetic matrix, 2015)
# The whole screen tested about 5,500 compounds, of which about 2,000 (36%) were called active. About 18% were inconclusive and are not listed. Some of the results follow. Unmarked numbers belong to inactive results. Rule as the data show it: active = normalized growth mostly below about 0.91 (no sharp cut-off); inconclusive = no clear call, values can overlap the other calls; inactive = mostly above about 0.92.
# Experiment: chemical genetic growth profiling, strain panel (AID 1159580);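 also: tested at 20 µM; growth read once vehicle control cultures reached saturation at 30 °C; 1 = growth at the plate median or of vehicle wells; lower values mean less growth of the strain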
# Conditions: growth OD
# [1] = S. cerevisiae deletion strains, locus YDL101C, strain DUN1, active compounds read low
# [2] = S. cerevisiae deletion strains, locus YHR030C, strain SLT2, active compounds read low
# [3] = S. cerevisiae deletion strains, locus YAL013W, strain DEP1, active compounds read low
# [4] = S. cerevisiae deletion strains, locus YBR229C, strain ROT2, active compounds read low
# [5] = S. cerevisiae deletion strains, locus YDR150W, strain NUM1, active compounds read low
# [6] = S. cerevisiae deletion strains, locus YEL061C, strain CIN8, active compounds read low
# [7] = S. cerevisiae deletion strains, locus YGR078C, strain PAC10, active compounds read low
# [8] = S. cerevisiae deletion strains, locus YHR087W, strain rtc3, active compounds read low
# [9] = S. cerevisiae deletion strains, locus YJR043C, strain POL32, active compounds read low
# [10] = S. cerevisiae deletion strains, locus YJR075W, strain HOC1, active compounds read low
# [11] = S. cerevisiae deletion strains, locus YLR039C, strain RIC1, active compounds read low
# [12] = S. cerevisiae deletion strains, locus YLR058C, strain SHM2 (second series), active compounds read low
# [13] = S. cerevisiae deletion strains, locus YLR085C, strain ARP6, active compounds read low
# [14] = S. cerevisiae deletion strains, locus YLR262C, strain YPT6, active compounds read low
# [15] = S. cerevisiae deletion strains, locus YML094W, strain GIM5, active compounds read low
# [16] = S. cerevisiae deletion strains, locus YMR219W, strain ESC1, active compounds read low
# [17] = S. cerevisiae deletion strains, locus YMR263W, strain SAP30, active compounds read low
# [18] = S. cerevisiae deletion strains, locus YNL153C, strain GIM3, active compounds read low
# [19] = S. cerevisiae deletion strains, locus YNL298W, strain CLA4 (second series), active compounds read low
# [20] = S. cerevisiae deletion strains, locus YNL322C, strain KRE1, active compounds read low
# [21] = S. cerevisiae deletion strains, locus YNR030W, strain Alg12, active compounds read low
# [22] = S. cerevisiae deletion strains, locus YPL055C, strain LGE1, active compounds read low
# [23] = S. cerevisiae deletion strains, locus YPL241C, strain CIN2, active compounds read low
# [24] = S. cerevisiae deletion strains, locus YPR135W, strain CTF4, active compounds read low
compound,measurement,setting,value
S=C(NCCc1csc2ccccc12)Nc1ccc(Cl)cc1,normalized growth,"S. cerevisiae deletion strains, locus YAR019C, strain CDC15, active compounds read low",0.923
same,normalized growth,"S. cerevisiae deletion strains, locus YBL105C, strain PKC1, active compounds read low",0.945
same,normalized growth,"S. cerevisiae deletion strains, locus YBR135W, strain CKS1, active compounds read low",0.945
same,normalized growth,"S. cerevisiae deletion strains, locus YBR136W, strain MEC1, active compounds read low",0.944
same,normalized growth,"S. cerevisiae deletion strains, locus YBR160W, strain CDC28, active compounds read low",0.956
same,normalized growth,"S. cerevisiae deletion strains, locus YDL017W, strain CDC7, active compounds read low",0.952
same,normalized growth,"S. cerevisiae deletion strains, locus YDL028C, strain MPS1, active compounds read low",0.942
same,normalized growth,[1],0.962
same,normalized growth,"S. cerevisiae deletion strains, locus YDL108W, strain KIN28, active compounds read low",0.95
same,normalized growth,"S. cerevisiae deletion strains, locus YDL132W, strain cdc53, active compounds read low",0.944
same,normalized growth,"S. cerevisiae deletion strains, locus YDL214C, strain PRR2, active compounds read low",0.797
same,normalized growth,"S. cerevisiae deletion strains, locus YDR052C, strain DBF4, active compounds read low",0.96
same,normalized growth,"S. cerevisiae deletion strains, locus YDR054C, strain cdc34, active compounds read low",0.931
same,normalized growth,"S. cerevisiae deletion strains, locus YDR226W, strain ADK1, active compounds read low",0.951
same,normalized growth,"S. cerevisiae deletion strains, locus YDR477W, strain SNF1, active compounds read low",0.815
same,normalized growth,"S. cerevisiae deletion strains, locus YER123W, strain YCK3, active compounds read low",0.719
same,normalized growth,"S. cerevisiae deletion strains, locus YER133W, strain GLC7, active compounds read low",0.816
same,normalized growth,"S. cerevisiae deletion strains, locus YFL009W, strain cdc4, active compounds read low",0.944
same,normalized growth,"S. cerevisiae deletion strains, locus YFL029C, strain CAK1, active compounds read low",0.9
same,normalized growth,"S. cerevisiae deletion strains, locus YFR003C, strain YPI1, active compounds read low",0.953
same,normalized growth,"S. cerevisiae deletion strains, locus YFR019W, strain FAB1, active compounds read low",0.934
same,normalized growth,"S. cerevisiae deletion strains, locus YFR028C, strain CDC14, active compounds read low",0.945
same,normalized growth,"S. cerevisiae deletion strains, locus YGR040W, strain KSS1, active compounds read low",0.819
same,normalized growth,"S. cerevisiae deletion strains, locus YGR052W, strain FMP48, active compounds read low",0.795
same,normalized growth,"S. cerevisiae deletion strains, locus YGR092W, strain DBF2, active compounds read low",0.735
same,normalized growth,[2],0.5 (active)
same,normalized growth,"S. cerevisiae deletion strains, locus YHR079C, strain IRE1, active compounds read low",0.786
same,normalized growth,"S. cerevisiae deletion strains, locus YHR082C, strain KSP1, active compounds read low",0.721
same,normalized growth,"S. cerevisiae deletion strains, locus YHR205W, strain SCH9, active compounds read low",0.566 (active)
same,normalized growth,"S. cerevisiae deletion strains, locus YIL147C, strain SLN1, active compounds read low",0.938
same,normalized growth,"S. cerevisiae deletion strains, locus YJL095W, strain BCK1, active compounds read low",0.677
same,normalized growth,"S. cerevisiae deletion strains, locus YJL128C, strain PBS2, active compounds read low",0.872
same,normalized growth,"S. cerevisiae deletion strains, locus YJL157C, strain FAR1, active compounds read low",0.863
same,normalized growth,"S. cerevisiae deletion strains, locus YJR016C, strain ILV3, active compounds read low",0.945
same,normalized growth,"S. cerevisiae deletion strains, locus YJR066W, strain TOR1 (second series), active compounds read low",0.759
same,normalized growth,"S. cerevisiae deletion strains, locus YJR066W, strain TOR1, active compounds read low",0.727
same,normalized growth,"S. cerevisiae deletion strains, locus YKL048C, strain ELM1, active compounds read low",0.914
same,normalized growth,"S. cerevisiae deletion strains, locus YKL067W, strain YNK1, active compounds read low",0.828
same,normalized growth,"S. cerevisiae deletion strains, locus YKL101W, strain HSL1, active compounds read low",0.787
same,normalized growth,"S. cerevisiae deletion strains, locus YKL193C, strain SDS22, active compounds read low",0.943
same,normalized growth,"S. cerevisiae deletion strains, locus YKL203C, strain TOR2, active compounds read low",0.886
same,normalized growth,"S. cerevisiae deletion strains, locus YLR113W, strain HOG1, active compounds read low",0.536 (active)
same,normalized growth,"S. cerevisiae deletion strains, locus YLR133W, strain CKI1, active compounds read low",0.797
same,normalized growth,"S. cerevisiae deletion strains, locus YLR403W, strain SFP1, active compounds read low",0.752
same,normalized growth,"S. cerevisiae deletion strains, locus YML070W, strain DAK1, active compounds read low",0.808
same,normalized growth,"S. cerevisiae deletion strains, locus YMR001C, strain CDC5, active compounds read low",0.946
same,normalized growth,"S. cerevisiae deletion strains, locus YMR205C, strain PFK2 (second series), active compounds read low",0.84
same,normalized growth,"S. cerevisiae deletion strains, locus YMR277W, strain FCP1, active compounds read low",0.941
same,normalized growth,"S. cerevisiae deletion strains, locus YNL006W, strain LST8, active compounds read low",0.96
same,normalized growth,"S. cerevisiae deletion strains, locus YNL020C, strain ARK1, active compounds read low",0.795
same,normalized growth,"S. cerevisiae deletion strains, locus YNL161W, strain CBK1, active compounds read low",0.952
same,normalized growth,"S. cerevisiae deletion strains, locus YNL183C, strain NPR1, active compounds read low",0.754
same,normalized growth,"S. cerevisiae deletion strains, locus YNL207W, strain RIO2, active compounds read low",0.937
same,normalized growth,"S. cerevisiae deletion strains, locus YNL222W, strain SSU72, active compounds read low",0.952
same,normalized growth,"S. cerevisiae deletion strains, locus YNL307C, strain MCK1 (second series), active compounds read low",0.729
same,normalized growth,"S. cerevisiae deletion strains, locus YOL078W, strain AVO1, active compounds read low",0.945
same,normalized growth,"S. cerevisiae deletion strains, locus YOL136C, strain PFK27, active compounds read low",0.8
same,normalized growth,"S. cerevisiae deletion strains, locus YOR061W, strain CKA2, active compounds read low",0.811
same,normalized growth,"S. cerevisiae deletion strains, locus YOR119C, strain RIO1, active compounds read low",0.867
same,normalized growth,"S. cerevisiae deletion strains, locus YOR231W, strain MKK1, active compounds read low",0.789
same,normalized growth,"S. cerevisiae deletion strains, locus YOR329C, strain SCD5, active compounds read low",0.952
same,normalized growth,"S. cerevisiae deletion strains, locus YPL031C, strain PHO85, active compounds read low",0.768
same,normalized growth,"S. cerevisiae deletion strains, locus YPL153C, strain RAD53, active compounds read low",0.775
same,normalized growth,"S. cerevisiae deletion strains, locus YPL204W, strain HRR25, active compounds read low",0.809
same,normalized growth,"S. cerevisiae deletion strains, locus YPL209C, strain IPL1, active compounds read low",0.946
same,normalized growth,"S. cerevisiae deletion strains, locus YPL256C, strain CLN2, active compounds read low",0.667 (active)
same,normalized growth,"S. cerevisiae deletion strains, locus YPR025C, strain CCL1, active compounds read low",0.945
same,normalized growth,"S. cerevisiae deletion strains, locus YPR106W, strain ISR1, active compounds read low",0.936
same,normalized growth,"S. cerevisiae deletion strains, locus YPR111W, strain DBF20, active compounds read low",0.917
same,normalized growth,"S. cerevisiae deletion strains, strain NNK1, active compounds read low",0.914
same,normalized growth,"S. cerevisiae deletion strains, strain TSCII, active compounds read low",0.922
COc1ccccc1NC(=S)NCCc1ccc(OC)c(OC)c1,normalized growth,[3],0.997
same,normalized growth,[4],1
same,normalized growth,[1],1.05
same,normalized growth,[5],1.02
same,normalized growth,[6],0.998
same,normalized growth,[7],0.998
same,normalized growth,[2],0.979
same,normalized growth,[8],1.02
same,normalized growth,[9],0.982
same,normalized growth,[10],0.991
same,normalized growth,[11],0.91
same,normalized growth,[12],0.99
same,normalized growth,[13],0.942
same,normalized growth,[14],0.954
same,normalized growth,[15],1.1
same,normalized growth,[16],0.999
same,normalized growth,[17],0.989
same,normalized growth,[18],1.02
same,normalized growth,[19],0.952
same,normalized growth,[20],0.997
same,normalized growth,[21],1.02
same,normalized growth,[22],1.03
same,normalized growth,[23],0.927
same,normalized growth,[24],1.04
COc1cc([C@@H]2c3cc4c(cc3[C@H](O)C3COC(=O)[C@@H]32)OCO4)cc(OC)c1OC (stereo not given in full),normalized growth,"S. cerevisiae deletion strains, locus YAL040C, strain CLN3, active compounds read low",1.06
same,normalized growth,"S. cerevisiae deletion strains, locus YCL061C, strain MRC1 (second series), active compounds read low",0.999
same,normalized growth,"S. cerevisiae deletion strains, locus YDR363W, strain ESC2, active compounds read low",1
same,normalized growth,"S. cerevisiae deletion strains, locus YER002W, strain NOP16, active compounds read low",1.02
same,normalized growth,[7],1.02
same,normalized growth,[18],1.04
same,normalized growth,"S. cerevisiae deletion strains, locus YNL175C, strain NOP13, active compounds read low",1.02
same,normalized growth,"S. cerevisiae deletion strains, locus YNL197C, strain WHI3, active compounds read low",1
same,normalized growth,"S. cerevisiae deletion strains, locus YNL224C, strain SQS1, active compounds read low",1
same,normalized growth,"S. cerevisiae deletion strains, locus YOR083W, strain WHI5 (second series), active compounds read low",1
CC(=N/O)/C(C)=C/c1ccc(Cl)cc1,normalized growth,[3],0.8 (active)
same,normalized growth,[4],0.822 (active)
same,normalized growth,[1],0.835 (active)
same,normalized growth,[5],0.847
same,normalized growth,[6],0.648 (active)
same,normalized growth,[7],0.752 (active)
same,normalized growth,"S. cerevisiae deletion strains, locus YGR229C, strain SMI1, active compounds read low",0.898 (active)
same,normalized growth,[2],0.165 (active)
same,normalized growth,[8],0.785 (active)
same,normalized growth,[9],0.824 (active)
same,normalized growth,[10],0.521 (active)
same,normalized growth,[11],0.327 (active)
same,normalized growth,[12],0.848 (active)
same,normalized growth,[13],0.164 (active)
same,normalized growth,[14],0.311 (active)
same,normalized growth,[15],0.712 (active)
same,normalized growth,[16],0.855 (active)
same,normalized growth,[17],0.837 (active)
same,normalized growth,[18],0.852 (active)
same,normalized growth,[19],0.441 (active)
same,normalized growth,[20],0.885 (active)
same,normalized growth,[21],0.555 (active)
same,normalized growth,"S. cerevisiae deletion strains, locus YOL006C, strain TOP1, active compounds read low",0.305 (active)
same,normalized growth,[22],0.56 (active)
same,normalized growth,[23],0.502 (active)
same,normalized growth,[24],0.231 (active)
C/C(=N/O)c1ccn(S(=O)(=O)c2ccc(Cl)cc2)c1,normalized growth,[3],0.998
same,normalized growth,[4],1.02
same,normalized growth,"S. cerevisiae deletion strains, locus YCL061C, strain MRC1, active compounds read low",1.05
same,normalized growth,[1],1.03
same,normalized growth,"S. cerevisiae deletion strains, locus YDL134C, strain PPH21, active compounds read low",1
same,normalized growth,[5],0.891
same,normalized growth,[6],0.983
same,normalized growth,[7],1.01
same,normalized growth,[2],1.02
same,normalized growth,[8],0.992
same,normalized growth,[9],1.05
same,normalized growth,[10],1.02
same,normalized growth,"S. cerevisiae deletion strains, locus YKL190W, strain CNB1, active compounds read low",0.995
same,normalized growth,[11],1.04
same,normalized growth,[12],0.978
same,normalized growth,[13],0.99
same,normalized growth,[14],1.04
same,normalized growth,[15],1.02
same,normalized growth,[16],0.996
same,normalized growth,[17],0.998
same,normalized growth,"S. cerevisiae deletion strains, locus YNL128W, strain TEP1, active compounds read low",1
same,normalized growth,[18],1.05
same,normalized growth,[19],1.02
same,normalized growth,[20],0.983
same,normalized growth,[21],1
same,normalized growth,[22],0.989
same,normalized growth,[23],1
same,normalized growth,[24],1.06
same,normalized growth,"S. cerevisiae strains, strain wild type, active compounds read low",1.01
